Shown are actives, neighbours in structure and some others; about 3.5% of the full set was active somewhere.
FBW7 act – FBW7 E3 ligase activators, primary screen, biochemical, AlphaScreen, human; actives 0.13% (n = 650,000); F-box/WD repeat-containing protein 7 (Homo sapiens), Q969H0; AlphaScreen FBW7–phospho-cyclin E peptide binding, activator screen; AID 1259310, 2017; normalized activity (activation), % at 26.1 µM; in the data active = normalized activity above about 1.9%;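 also: purified mutant Fbw7 with reduced substrate affinity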
GPR151 activ – activators of human GPR151, primary screen, cell-based, PathHunter beta-arrestin, luminescence; PathHunter beta-arrestin GPR151 cells; activation, % at 11.2 µM; actives 1% (n = 650,000); AID 1508602, 2020; in the data active = activation above about 4.9%;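 also: 0% = median of compound wells and 100% = cells with positive control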
MITF inh – MITF inhibitors, primary screen, biochemical, AlphaScreen, human; Microphthalmia-associated transcription factor (Homo sapiens), O75030; AlphaScreen MITF homodimerization, bead proximity signal; inhibition, % at 2.6 µM; actives 0.91% (n = 650,000); in the data active = inhibition above about 50%;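 also: 0% = vehicle wells with protein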
Target sequence (O75030 whole entry, looked up): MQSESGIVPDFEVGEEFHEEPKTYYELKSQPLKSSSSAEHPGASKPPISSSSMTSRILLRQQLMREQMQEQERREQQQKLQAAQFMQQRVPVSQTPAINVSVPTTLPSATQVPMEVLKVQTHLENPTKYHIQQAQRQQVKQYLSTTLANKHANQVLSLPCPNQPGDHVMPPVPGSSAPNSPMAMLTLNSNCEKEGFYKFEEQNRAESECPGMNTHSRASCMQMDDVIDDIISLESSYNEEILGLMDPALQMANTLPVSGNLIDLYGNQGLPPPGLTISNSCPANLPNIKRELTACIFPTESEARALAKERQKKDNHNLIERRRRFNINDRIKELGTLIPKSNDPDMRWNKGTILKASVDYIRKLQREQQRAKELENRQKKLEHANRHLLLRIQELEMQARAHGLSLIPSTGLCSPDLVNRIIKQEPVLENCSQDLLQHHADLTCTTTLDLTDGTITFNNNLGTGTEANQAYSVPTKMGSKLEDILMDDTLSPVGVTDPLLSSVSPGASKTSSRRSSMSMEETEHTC
TEAD-YAP inh – TEAD-YAP interaction inhibition, primary screen, TEAD-YAP interaction inhibitor project, luminescence, HEK-TIYL cells | TEAD-Gal4/YAP UAS-luciferase luminescence | inhibition, % at 9.12 µM | actives 1.4% (n = 640,000) | AID 1259422, 2018; in the data active = inhibition above about 32%;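 also: 0% = median of test compound wells and 100% = reference inhibitor wells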
* hit, by the source's call.

SMILES | FBW7 act | GPR151 activ | MITF inh | TEAD-YAP inh
CCN1/C(=C/c2cc(C)[n+](CCO)c(C)c2)Sc2ccccc21 | 0 | 1 | 1 | 33*
CC1=NCCN1S(=O)(=O)c1cc(Br)ccc1Br | 0 | 0 | -19 | 1
CCc1c(C)nc2ncnn2c1N1CCC(C(=O)Nc2ccc(C)cc2)CC1 | 0 | -1 | 9 | 12
CC1CN(CCOCCOc2ccc(Cl)c3ccccc23)CC(C)O1 (stereo unspecified) | 0 | 0 | 21 | 7
Cc1ccc(-n2c(=O)oc3c(Br)cc(Br)cc3c2=O)cc1C | 0 | -2 | 14 | -4
CCN(CC)c1ccc(/C=N\Nc2cc(=O)n(C)c(=O)n2C)cc1 | 0 | 0 | 4 | 55*
Cc1ccc(NC(=O)c2cccc(Br)c2)c(Br)c1 | 2.5* | 1 | 8 | -52
COC(=O)c1ccc(NC(=O)c2cc(OC(C)=O)cc(OC(C)=O)c2)cc1 | 0 | 1 | 2 | 45*
Cc1ccc(NC(=O)c2sc3nc(-c4ccccc4)cc(C(F)(F)F)c3c2N)cc1 | 1 | 0 | 16 | -3
COc1ccc(N(C)S(=O)(=O)c2cc(Br)cc3c2N(C(C)=O)CC3)c(OC)c1 | 0 | -1 | -8 | 56*
Cc1[nH]n(-c2nc(-c3ccccc3)cs2)c(=O)c1C(c1ccccc1)C(C#N)C(N)=O (stereo unspecified) | 0 | 0 | -7 | 59*
COc1ccc(/C=C2\N=C(c3cccc(Br)c3)OC2=O)c(OC)c1OC | 0 | 0 | 14 | 10
Cc1ccc(-c2cnc3ccc(NCc4ccc5c(c4)OCO5)nn23)cc1 | 0 | 0 | 8 | 48*
Cc1nnc2n1NC(c1ccccc1)C(C(=O)Nc1ccccc1C(F)(F)F)S2 (stereo unspecified) | 0 | 1 | 4 | 4
COc1cc(NC(=O)c2ccnc(N3CCN(c4ccccn4)CC3)c2)cc(OC)c1OC | 0 | 0 | 4 | 14
COc1cc(NC(=O)c2cccc(N3CCCC3CO)n2)cc(OC)c1OC (stereo unspecified) | 0 | 0 | -1 | 35*
CCN(CC)C(=O)/C(=C\c1cccc([N+](=O)[O-])c1)NC(=O)c1ccc(Br)cc1 | 0 | -1 | 3 | 1
NC(=O)c1c(NC(=O)c2ccc(S(=O)(=O)N3CCc4ccccc4C3)cc2)sc2c1CCCCC2 | 0 | 1 | 3 | -3
CCOc1cc(/C=N/Nc2ccc(S(=O)(=O)O)cc2)ccc1O | 0 | 0 | 47 | 18
CCN(CC)CCCNCC(=O)N1c2ccccc2Sc2ccccc21 | 0 | -2 | 8 | 40*
COc1ccc(CNC(=O)c2cnc3ccccn23)cc1 | 0 | 0 | 8 | -11
CCCOC(=O)C1=C(C)NC2=C(C(=O)CC(c3ccc(OC)c(OC)c3)C2)C1c1cccc(Br)c1 (stereo unspecified) | 0 | 0 | -3 | 38*
CC1=NN(c2nc(-c3ccc(C)cc3)cs2)C(=O)C1C(c1ccccc1)C(C#N)C(N)=O (stereo unspecified) | 0 | 3 | -16 | 75*
COC(=O)COc1ccc(NC(=O)c2ccc(C(C)(C)C)cc2)cc1 | 0 | -1 | -22 | 43*
COc1cc(C2CC(=O)c3c([nH]c(C(=O)OCCOC(C)C)c3C)C2)cc(OC)c1OC (stereo unspecified) | 0 | 2 | 4 | 66*
SMILES | FBW7 act | GPR151 activ | MITF inh | TEAD-YAP inh
Cc1ccc(-c2cnn(-c3ccc(C(=O)O)cc3)c2)cc1 | 0 | -11 | -2 | 42*
CCC[n+]1c(/C=C2\Sc3ccccc3N2CC)ccc2ccccc21 | 0 | 4 | 7 | 88*
Nc1cc2c3c(c1)C(c1ccccc1)CCN3CCC2c1ccccc1 (stereo unspecified) | 6.3* | 0 | -3 | 24
C/C(=N\Nc1ncc(Cl)cc1Cl)c1ccccn1 | 0 | -1 | 19 | 82*
COC(=O)c1ccccc1NS(=O)(=O)c1ccc2c(c1)C(C)(C)C(=O)N2C | 1 | 0 | 16 | 15
COc1ccc(OC)c(CN2CCN(S(=O)(=O)c3ccccc3[N+](=O)[O-])CC2)c1 | 0 | 0 | 37 | -13
O=C(Nc1cccc(C(=O)O)c1)/C(=C\c1ccc([N+](=O)[O-])cc1)NC(=O)c1ccc(Br)cc1 | 0 | 0 | 10 | 6
COc1cnc(Nc2ccc(N3CCOCC3)cc2)nc1Nc1ccccc1C(N)=O | 0 | 0 | 7 | 55*
CC(=O)c1ccccc1OCc1ccccc1C | 2.6* | 0 | 7 | 5
Cc1oc(-c2ccccc2Cl)nc1CS(=O)CC(=O)NCc1ccccn1 (stereo unspecified) | 1 | 0 | -4 | 2
CCOc1ccc(-c2cc(=O)c3ccccc3o2)cc1 | 0 | -2 | 1 | -30
C/C(=N\Nc1cccc(C(F)(F)F)c1)C1CC1 | 3.4* | 1 | 40 | -8
COc1ccc(/C=C2\C=C(c3ccccc3)N(c3ccc(C)cc3Br)C2=O)cc1 | 0 | -1 | 1 | 47*
c1ccc(CN2CCC(Nc3nc(Nc4ccc(-n5ccnc5)cc4)nc4c3ncn4-c3ccsc3)CC2)cc1 | 0 | 0 | 13 | 42*
CC(=O)Nc1ccc(-n2c(/C=C/c3ccc([N+](=O)[O-])cc3)nc3ccccc3c2=O)cc1 | 0 | 0 | 19 | 8
COc1ccc(CCNc2cc(-c3c(C)nn(C)c3C)ncn2)cc1 | 0 | 1 | 9 | 10
Cc1ccc2nc(-c3ccc(O)cc3O)cn2c1 | 0 | 1 | 0 | 80*
Cc1cccc(C(=O)Oc2ccc(N(C)C3=NS(=O)(=O)c4ccccc43)cc2)c1 | 0 | 0 | 14 | -1
CC(C)(C)NC(=O)Cn1nc2c3ccccc3nc(C3CC3)n2c1=O | 0 | -1 | -1 | 44*
O=C1C(=O)N(c2cccnc2)C(c2ccccc2)/C1=C(\O)c1ccccc1 (stereo unspecified) | 0 | 1 | 3 | 4
CC1=C(C(=O)NC2CCCc3c2cnn3-c2ccc(F)cc2F)OCCO1 (stereo unspecified) | 0 | 0 | 8 | 30
O=C(Nc1ccc(Oc2cccnc2)cc1)C1CCN(Cc2cc(Cl)ccc2O)CC1 | 0 | -1 | 17 | 44*
Nc1cccc(-c2cnn3c(NCC4CC4)ccnc23)c1 | 0 | -1 | -10 | -11
CCc1cccc2c(C(=O)COC(=O)CNS(=O)(=O)c3c(F)cccc3F)c[nH]c12 | 0 | 1 | 5 | -5
CC(=O)Nc1cccc(NC(=O)Nc2nonc2C)c1 | 0 | -1 | 1 | -6
CCC(CO)Nc1ccc2ncc(-c3ccc(C)cc3)n2n1 (stereo unspecified) | 0 | 0 | 14 | 24
COc1ccc(C2C(C(=O)OC(C)C)=C(C)NC3=C2C(=O)CC(c2ccccc2)C3)cc1OC (stereo unspecified) | 2 | -1 | 6 | 1
O=C(NCc1ccccc1)C(c1ccccc1)N(Cc1cccnc1)C(=O)c1csnn1 (stereo unspecified) | 6.9* | 1 | 21 | -4
CN(CCNC(=O)Cn1c(=O)oc2cc(Cl)ccc21)Cc1ccccc1 | 0 | -1 | 11 | -5

Bioassay records (PubChem BioAssay)
